# Results from PubChem BioAssay (NCI).
# This is part of a sample that, as a whole, favours compounds with a hit. Of some 83,000 tested, about 20% had one in any assay.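 96-well plates, one dose, 48 hours. Percent growth reported; active if below 10.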 Unmarked numbers belong to inactive results. Activity calls are given as the source filed them.
# System: NCI-H226 lung
# Assay: NCI-60 one-dose screen, 48 h (100 = growth as untreated, 0 = no growth, -100 = all killed)
# Conditions: 10 µM unless noted
row,Structure (SMILES),growth
1,O=C(c1ccccc1)c1ccc2nc(-c3ccc(F)cc3)[nH]c2c1,25.4%
2,CC1(C)CC[C@]2(C(=O)O)CC[C@]3(C)C(=CCC4[C@@]5(C)C[C@@H](O)[C@@H]6OC(c7ccc(F)cc7)OC[C@@]6(C)C5CC[C@]43C)C2C1 (stereo partly drawn),34.4%
3,N/C(=N\c1nc2ccccc2s1)NC(=O)Nc1ccc(Cl)cc1Cl,-40.2% (active)
4,CCCCSc1nc(Nc2ccc(S(N)(=O)=O)cc2)c(C#N)c(-c2cc(OC)c(OC)c(OC)c2)n1,59.3%
5,O=C(COc1ccc2c(c1)CCCC(=O)N2)NCc1ccccc1,93.9%
6,Nc1nc(-c2ccccc2)c(N=Nc2ccc([N+](=O)[O-])cc2Cl)s1,77.5%
7,CC1(C)CC[C@]2(C(=O)O)CC[C@]3(C)C(=CCC4[C@@]5(C)C[C@@H](O)[C@@H]6OC(c7cccc(Br)c7)OC[C@@]6(C)C5CC[C@]43C)C2C1 (stereo partly drawn),46.4%
8,C#CCOc1ccc(/C=N/Nc2nc(-c3cc4cc(OC)ccc4oc3=O)cs2)cc1OC,14.2%
9,N#Cc1c(NCc2ccccc2)n[nH]c1Nc1ccccc1,50.2%
10,COc1cc2oc(-c3cccc(C(=O)Nc4ccc(Cl)cc4)c3)cc(=O)c2c(OCC(=O)N[C@@H](Cc2ccccc2)C(=O)O)c1OC,102%
11,Cn1cc(-c2cc3nc(-c4c[nH]c5ccc(Cl)cc45)cc(N)n3n2)c2ccccc21,-33.8% (active)
12,C#C[C@]1(O)CC[C@H]2[C@@H]3CC=C4c5sc(-c6ccc([N+](=O)[O-])cc6)nc5CC[C@]4(C)[C@H]3CC[C@@]21C,71.6%
13,O=C(CSc1nc2ccccc2c(=O)[nH]1)NCCN1CCCCC1,95.7%
14,C#CCOc1cc(N(CC)CC)ccc1C(C(=O)NC(C)(C)C)N(C(=O)C1CCc2cc(F)ccc2O1)c1ccc(F)c(Cl)c1 (stereo not drawn),62.8%
15,O=c1oc2ccccc2cc1-c1csc(N2N=C(c3ccccc3)CC2c2ccc(N3CCOCC3)cc2)n1 (stereo not drawn),94.6%
16,Cn1cc(-c2cc(N)n3nc(-c4cn(C)c5ncccc45)cc3n2)c2cccnc21,86.5%
17,COc1ccc(-c2ccnc(SCc3cc4cc(OC)ccc4[nH]c3=O)n2)cc1,39.4%
18,CCOc1ccc(-c2c(C#N)c(-c3ccc(Cl)cc3)nc3n[nH]c(-c4ccc(Cl)cc4)c23)cc1OC,59.1%
19,CN(C)c1ccnc(NCCCSC(c2ccccc2)(c2ccccc2)c2ccccc2)c1,53%

row,Structure (SMILES),growth
1,O=C(Cn1c(/C=C/c2ccccc2)nc2ccccc2c1=O)Nc1ccccc1,60%
2,O=C(O)c1cccc(-c2ccc(/C=N/NC(=O)c3[nH]c4ccc(Br)cc4c3-c3ccccc3)s2)c1,57.6%
3,C#CCOc1cc(N(CC)CC)ccc1C(C(=O)NC(C)(C)C)N(C(=O)C1CCc2cc(F)ccc2O1)c1cc(C)cc(C)c1 (stereo not drawn),33.3%
4,COc1cc2c(c(OC)c1OC)C(=O)CC(c1cccc(NC(=O)c3cc(NC(=O)[C@@H](N)CO)ccc3C)c1)O2 (stereo partly drawn),103%
5,C#CCOc1ccc(/C=N/Nc2nc(-c3ccc(F)cc3)cs2)cc1OC,54.1%
6,Cc1cc2c(cc1Cl)C(=O)/C(=C/c1ccc(F)cc1)O2,84.3%
7,Cn1cc(-c2cc3nc(-c4cn(C)c5ncccc45)cc(N)n3n2)c2cc(Cl)ccc21,1.56% (active)
8,COc1ccc2[nH]cc(-c3cc(N)n4nc(-c5cn(C)c6ccccc56)cc4n3)c2c1,-19.3% (active)
9,COc1ccc(Cc2nn(CC(=O)N/N=C/c3ccc(F)cc3)c(=O)c3c(C)noc23)cc1,27.4%
10,Cc1ccc(NCC(=O)Cn2cc(COc3ccc(C=Nc4cnc5ccccc5c4)cc3)nn2)cc1,105%
11,Cc1cccc(NC(=O)CN2CCN(c3ncnc4c3cnn4-c3ccccc3)CC2)c1,84.8%
12,Cn1cc(-c2nc(N)nnc2-c2c[nH]c3ccc(F)cc23)c2cc(Br)cnc21,1.02% (active)
13,COc1ccc2[nH]cc(-c3nnc(N)nc3-c3cn(C)c4ncc(Br)cc34)c2c1,91.7%
14,COc1ccc(NC(=O)[C@H](C)N)cc1C(=O)Nc1cccc(C2CC(=O)c3c(cc(OC)c(OC)c3OC)O2)c1 (stereo partly drawn),85.5%
15,CC1(C)CC[C@]2(C(=O)O)CC[C@]3(C)C(=CCC4[C@@]5(C)C[C@@H](O)[C@@H]6OC(c7ccco7)OC[C@@]6(C)C5CC[C@]43C)C2C1 (stereo partly drawn),50.6%
16,COc1ccc2c(c1)c(/C=N/Nc1ccc3ccccc3n1)cn2C,32.9%
17,Cc1ccc(S(=O)(=O)c2nc(S(=O)(=O)c3ccc(C)cc3)c(N3CCN(C)CC3)s2)cc1,67.3%
18,COc1cc2c(c(OC)c1OC)C(=O)CC(c1cccc(NC(=O)c3cc(NC(=O)[C@H](C)N)ccc3Cl)c1)O2 (stereo partly drawn),48.9%
19,Cc1ccc(C(=O)C(c2c[nH]c3ccccc23)c2c[nH]c3ccccc23)cc1,38.9%
